{"source": "ChEMBL document CHEMBL1961873", "about": "“Compounds: GSK PKIS; Assays: Nanosyn kinase panel” (2012)", "data": [{"biological_target": "Fibroblast growth factor receptor 4 (Homo sapiens) (UniProt P22455)", "sequence (P22455 22-802 limits assumed)": "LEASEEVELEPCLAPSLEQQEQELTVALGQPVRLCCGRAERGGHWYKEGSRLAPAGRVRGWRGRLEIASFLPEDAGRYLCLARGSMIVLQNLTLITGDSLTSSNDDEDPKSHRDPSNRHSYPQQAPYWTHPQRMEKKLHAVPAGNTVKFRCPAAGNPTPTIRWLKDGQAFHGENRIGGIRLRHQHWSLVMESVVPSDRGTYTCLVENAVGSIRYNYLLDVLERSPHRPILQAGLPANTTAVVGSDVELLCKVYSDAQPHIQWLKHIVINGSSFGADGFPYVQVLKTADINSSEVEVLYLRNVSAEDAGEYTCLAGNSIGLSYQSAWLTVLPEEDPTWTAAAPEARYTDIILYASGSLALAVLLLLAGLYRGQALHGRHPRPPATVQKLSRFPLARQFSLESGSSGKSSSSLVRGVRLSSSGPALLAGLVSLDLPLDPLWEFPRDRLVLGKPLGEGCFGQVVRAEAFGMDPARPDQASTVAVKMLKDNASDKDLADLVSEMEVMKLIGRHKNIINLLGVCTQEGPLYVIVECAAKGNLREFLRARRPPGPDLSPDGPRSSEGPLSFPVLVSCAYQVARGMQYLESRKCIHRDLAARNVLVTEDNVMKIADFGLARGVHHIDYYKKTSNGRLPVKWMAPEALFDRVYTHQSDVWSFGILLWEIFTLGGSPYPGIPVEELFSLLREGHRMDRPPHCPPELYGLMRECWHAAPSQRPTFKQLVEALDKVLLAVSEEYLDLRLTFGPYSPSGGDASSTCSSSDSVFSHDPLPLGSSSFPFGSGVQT", "details": "at 1 µM", "units": {"inhibition": "%"}, "values": [{"compound": "Fc1ccc(-c2nn3ccccc3c2-c2ccncc2)cc1", "inhibition": 2.03}, {"compound": "NS(=O)(=O)c1ccc(N/N=C2\\C(=O)Nc3ccc4ncccc4c32)cc1", "inhibition": 6.88}, {"compound": "CCc1nn2ncccc2c1-c1ccnc(NC2CC2)n1", "inhibition": 1.27}, {"compound": "O=C(Nc1n[nH]c2cc(-c3ccc(F)cc3)ccc12)C1CC1", "inhibition": 1.06}, {"compound": "CCCN1CCC(c2ccc(Nc3nc(Nc4cc(F)ccc4C(N)=O)c4cc[nH]c4n3)c(OC)c2)CC1", "inhibition": 12.4}, {"compound": "CCCN(CCS(C)(=O)=O)Cc1ccc(-c2ccc3ncnc(Nc4ccc(OCc5cccc(F)c5)c(Cl)c4)c3c2)o1", "inhibition": 3.7}, {"compound": "CCn1cc(-c2ccnc3[nH]ccc23)c(-c2cccc(NC(=O)Nc3ccc(OCc4ccccc4)cc3)c2)n1", "inhibition": 3.27}, {"compound": "CC(C)COC(=O)c1ccc2c(c1)/C(=C/Nc1ccc(S(N)(=O)=O)cc1)C(=O)N2", "inhibition": 2.26}, {"compound": "NS(=O)(=O)c1ccc(Nc2ncc(-c3ccccc3)o2)cc1", "inhibition": 1.97}, {"compound": "Cc1ccc(O)cc1Nc1ccnc2cc(-c3ccccn3)ccc12", "inhibition": 30.8}, {"compound": "COc1cc2ncn(-c3cc(OCc4ccccc4C(F)(F)F)c(C(=O)N(C)C)s3)c2cc1OC", "inhibition": 2.15}, {"compound": "COc1ccc(-c2nn3ncccc3c2-c2ccnc(Nc3ccc4c(c3)OCCO4)n2)cc1", "inhibition": 1.91}, {"compound": "COc1cccc(-n2ncc3c(N/N=C/c4ccc(F)cc4)ncnc32)c1", "inhibition": 2.78}, {"compound": "COc1cc(Nc2nccc(Nc3ccc4c(C)n[nH]c4c3)n2)cc(OC)c1OC", "inhibition": 2.48}, {"compound": "COc1ccc(-c2cc3c(N)ncnc3o2)cc1", "inhibition": -1.73}, {"compound": "Nc1ncc(-c2cccc(S(N)(=O)=O)c2)c2scc(-c3ccc(F)c(Cl)c3)c12", "inhibition": 5.88}, {"compound": "COC(=O)c1sc(-n2cnc3cc(OC)c(OC)cc32)cc1OCc1ccccc1C(F)(F)F", "inhibition": 1.85}, {"compound": "Clc1ccc(-c2nn3ncccc3c2-c2ccnc(Nc3ccccc3)n2)cc1", "inhibition": 1.94}, {"compound": "CC(=O)NCc1cccc(C#Cc2cncnc2Nc2ccc(OCc3cccc(F)c3)c(Cl)c2)c1", "inhibition": -0.23}, {"compound": "COc1cc2c(cc1Nc1nc(Nc3ccsc3C(N)=O)c3cc[nH]c3n1)N(C(=O)CN(C)C)CCC2(C)C", "inhibition": 4.78}, {"compound": "Cc1cccc(Nc2ncc(-c3ccccc3)o2)c1", "inhibition": 1.36}, {"compound": "CCn1c(-c2nonc2N)nc2cnc(Oc3cccc(NC(=O)c4ccc(N(C)C)cc4)c3)cc21", "inhibition": -0.05}, {"compound": "COc1ccc(-c2oc3ncnc(N)c3c2-c2ccc(NC(=O)Nc3cc(C(F)(F)F)ccc3F)cc2)cc1", "inhibition": 48.5}, {"compound": "COc1cc(/C=N/Nc2ncnc3[nH]ncc23)ccc1O", "inhibition": 2.77}, {"compound": "Fc1cccc(COc2ccc(Nc3ncnc4sc(-c5ccco5)cc34)cc2Cl)c1", "inhibition": -0.7}, {"compound": "CN1CCC(n2cnc(-c3ccc(F)cc3)c2-c2ccnc(Nc3ccccc3)n2)CC1", "inhibition": 1.8}, {"compound": "CNC(=O)c1cccc(C#Cc2cncnc2Nc2ccc(OCc3cccc(F)c3)c(Cl)c2)c1", "inhibition": 1.45}, {"compound": "CCOc1ccc2c(-c3ccnc(Nc4cccc(C(F)(F)F)c4)n3)cnn2n1", "inhibition": -0.95}, {"compound": "CCN1CCC(CC(=O)Nc2n[nH]c3nnc(-c4cccc(F)c4F)cc23)CC1", "inhibition": -2.43}, {"compound": "FC(F)(F)c1cccc(-c2nn3ncccc3c2-c2ccnc(Nc3ccc4c(c3)OCCO4)n2)c1", "inhibition": 2.21}, {"compound": "CN(C)CCOc1ccc(-c2nc(-c3ccncc3)c(-c3ccc4c(c3)CC/C4=N\\O)[nH]2)cc1", "inhibition": 0.44}, {"compound": "Cc1cccc2c1NC(=O)/C2=N\\Nc1ccc(S(N)(=O)=O)cc1", "inhibition": 1.63}, {"compound": "COc1cccc(-c2c[nH]c3c(N/N=C/c4ccncc4)ncnc23)c1", "inhibition": 2.46}, {"compound": "COc1ccc(-c2cc(-c3c[nH]nc3-c3ccccn3)ccn2)cc1", "inhibition": 6.88}]}, {"biological_target": "Tyrosine-protein kinase Fgr (Homo sapiens) (UniProt P09769)", "sequence (P09769 2-529 limits assumed)": "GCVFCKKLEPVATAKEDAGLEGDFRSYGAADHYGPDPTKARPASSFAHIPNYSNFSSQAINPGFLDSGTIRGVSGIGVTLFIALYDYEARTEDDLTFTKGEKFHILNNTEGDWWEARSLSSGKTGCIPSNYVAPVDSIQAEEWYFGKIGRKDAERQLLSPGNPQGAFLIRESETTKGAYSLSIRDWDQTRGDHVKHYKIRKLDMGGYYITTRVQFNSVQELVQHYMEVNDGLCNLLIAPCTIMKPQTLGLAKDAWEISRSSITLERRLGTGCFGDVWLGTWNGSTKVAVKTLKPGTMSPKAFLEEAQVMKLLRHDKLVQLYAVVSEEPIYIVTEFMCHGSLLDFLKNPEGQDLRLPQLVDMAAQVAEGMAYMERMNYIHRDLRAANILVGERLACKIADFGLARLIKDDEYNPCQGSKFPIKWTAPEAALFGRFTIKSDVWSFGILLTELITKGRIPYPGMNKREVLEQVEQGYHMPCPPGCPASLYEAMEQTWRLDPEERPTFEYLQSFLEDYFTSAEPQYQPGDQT", "details": "at 0.1 µM", "units": {"inhibition": "%"}, "values": [{"compound": "Fc1ccc(-c2nn3ccccc3c2-c2ccncc2)cc1", "inhibition": -0.1}, {"compound": "NS(=O)(=O)c1ccc(N/N=C2\\C(=O)Nc3ccc4ncccc4c32)cc1", "inhibition": 8.01}, {"compound": "CCc1nn2ncccc2c1-c1ccnc(NC2CC2)n1", "inhibition": 3.49}, {"compound": "O=C(Nc1n[nH]c2cc(-c3ccc(F)cc3)ccc12)C1CC1", "inhibition": 1.35}, {"compound": "CCCN1CCC(c2ccc(Nc3nc(Nc4cc(F)ccc4C(N)=O)c4cc[nH]c4n3)c(OC)c2)CC1", "inhibition": 6.28}, {"compound": "CCCN(CCS(C)(=O)=O)Cc1ccc(-c2ccc3ncnc(Nc4ccc(OCc5cccc(F)c5)c(Cl)c4)c3c2)o1", "inhibition": 3.69}, {"compound": "CCn1cc(-c2ccnc3[nH]ccc23)c(-c2cccc(NC(=O)Nc3ccc(OCc4ccccc4)cc3)c2)n1", "inhibition": 7.42}, {"compound": "CC(C)COC(=O)c1ccc2c(c1)/C(=C/Nc1ccc(S(N)(=O)=O)cc1)C(=O)N2", "inhibition": 4.59}, {"compound": "NS(=O)(=O)c1ccc(Nc2ncc(-c3ccccc3)o2)cc1", "inhibition": 2.45}, {"compound": "Cc1ccc(O)cc1Nc1ccnc2cc(-c3ccccn3)ccc12", "inhibition": 52.2}, {"compound": "COc1cc2ncn(-c3cc(OCc4ccccc4C(F)(F)F)c(C(=O)N(C)C)s3)c2cc1OC", "inhibition": 0.95}, {"compound": "COc1ccc(-c2nn3ncccc3c2-c2ccnc(Nc3ccc4c(c3)OCCO4)n2)cc1", "inhibition": 47.9}, {"compound": "COc1cccc(-n2ncc3c(N/N=C/c4ccc(F)cc4)ncnc32)c1", "inhibition": 11.4}, {"compound": "COc1cc(Nc2nccc(Nc3ccc4c(C)n[nH]c4c3)n2)cc(OC)c1OC", "inhibition": 18.2}, {"compound": "COc1ccc(-c2cc3c(N)ncnc3o2)cc1", "inhibition": 1.49}, {"compound": "Nc1ncc(-c2cccc(S(N)(=O)=O)c2)c2scc(-c3ccc(F)c(Cl)c3)c12", "inhibition": 10.9}, {"compound": "COC(=O)c1sc(-n2cnc3cc(OC)c(OC)cc32)cc1OCc1ccccc1C(F)(F)F", "inhibition": 3.32}, {"compound": "Clc1ccc(-c2nn3ncccc3c2-c2ccnc(Nc3ccccc3)n2)cc1", "inhibition": 25.1}, {"compound": "CC(=O)NCc1cccc(C#Cc2cncnc2Nc2ccc(OCc3cccc(F)c3)c(Cl)c2)c1", "inhibition": -0.22}, {"compound": "COc1cc2c(cc1Nc1nc(Nc3ccsc3C(N)=O)c3cc[nH]c3n1)N(C(=O)CN(C)C)CCC2(C)C", "inhibition": 1.11}, {"compound": "Cc1cccc(Nc2ncc(-c3ccccc3)o2)c1", "inhibition": 2.72}, {"compound": "CCn1c(-c2nonc2N)nc2cnc(Oc3cccc(NC(=O)c4ccc(N(C)C)cc4)c3)cc21", "inhibition": 0.55}, {"compound": "COc1ccc(-c2oc3ncnc(N)c3c2-c2ccc(NC(=O)Nc3cc(C(F)(F)F)ccc3F)cc2)cc1", "inhibition": 17}, {"compound": "COc1cc(/C=N/Nc2ncnc3[nH]ncc23)ccc1O", "inhibition": 12.4}, {"compound": "Fc1cccc(COc2ccc(Nc3ncnc4sc(-c5ccco5)cc34)cc2Cl)c1", "inhibition": 3.8}, {"compound": "CN1CCC(n2cnc(-c3ccc(F)cc3)c2-c2ccnc(Nc3ccccc3)n2)CC1", "inhibition": 11.5}, {"compound": "CNC(=O)c1cccc(C#Cc2cncnc2Nc2ccc(OCc3cccc(F)c3)c(Cl)c2)c1", "inhibition": 4.48}, {"compound": "CCOc1ccc2c(-c3ccnc(Nc4cccc(C(F)(F)F)c4)n3)cnn2n1", "inhibition": 2.53}, {"compound": "CCN1CCC(CC(=O)Nc2n[nH]c3nnc(-c4cccc(F)c4F)cc23)CC1", "inhibition": 2.47}, {"compound": "FC(F)(F)c1cccc(-c2nn3ncccc3c2-c2ccnc(Nc3ccc4c(c3)OCCO4)n2)c1", "inhibition": 32.5}, {"compound": "CN(C)CCOc1ccc(-c2nc(-c3ccncc3)c(-c3ccc4c(c3)CC/C4=N\\O)[nH]2)cc1", "inhibition": 2.2}, {"compound": "Cc1cccc2c1NC(=O)/C2=N\\Nc1ccc(S(N)(=O)=O)cc1", "inhibition": 0.52}, {"compound": "COc1cccc(-c2c[nH]c3c(N/N=C/c4ccncc4)ncnc23)c1", "inhibition": 14.2}, {"compound": "COc1ccc(-c2cc(-c3c[nH]nc3-c3ccccn3)ccn2)cc1", "inhibition": 5.33}]}]}
